Hit rate of the full screen: of about 320,000 compounds, about 1,000 (0.31%) were called active. The entries come from a sample that favours actives as a whole. Unmarked numbers belong to inactive results.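 The calls were made as follows: active = activation above the mean of all tested compounds plus 3 SD, cutoff set per screening run (cut at about 20% in these data); inactive = the rest.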
Each compound was assayed against Oxytocin receptor (Homo sapiens) (UniProt P30559) (assay: oxytocin receptor activation by calcium flux – fluorescence, CHO-OTR cells, Fluo-8 calcium, primary screen (AID 2435;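 also: peak over basal fluorescence ratio from a 100 s FLIPR kinetic read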)). Settings: Fluo-8 calcium fluorescence, at 3 µM, active compounds read high.
Sequence of Oxytocin receptor (Homo sapiens) (P30559 whole entry, looked up): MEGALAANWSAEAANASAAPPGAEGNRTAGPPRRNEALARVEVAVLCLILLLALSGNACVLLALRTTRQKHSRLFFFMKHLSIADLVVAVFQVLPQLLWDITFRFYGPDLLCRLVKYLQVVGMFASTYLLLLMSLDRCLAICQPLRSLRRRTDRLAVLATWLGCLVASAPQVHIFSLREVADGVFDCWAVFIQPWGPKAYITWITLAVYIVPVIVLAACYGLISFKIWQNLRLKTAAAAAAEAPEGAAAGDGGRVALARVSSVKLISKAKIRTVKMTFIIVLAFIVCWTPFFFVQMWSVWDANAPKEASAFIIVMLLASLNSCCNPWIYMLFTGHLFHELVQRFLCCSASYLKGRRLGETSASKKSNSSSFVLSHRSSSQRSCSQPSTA
For CC(Cc1ccccc1)NCCC(c1ccccc1)c1ccccc1 (stereo not given), the activation was 23.9% (active). With CC(=O)NC(=O)NC(C)Cc1ccccc1 (stereo not given) the activation was -0.72%. With CC(Cc1ccccc1)NC=O (stereo not given) the activation was -0.34%. O=C(c1cc2nc(-c3ccccc3)cc(-c3ccccc3)n2n1)N1CCC2(CC1)OCCO2 showed an activation of -2.27%. O=C(Cc1ccc(Cl)cc1)NCCN1CCN(C(=O)Cc2ccc(Cl)cc2)CC1 was tested, and the activation was 1.31%.
